ChEMBL document CHEMBL1201862, “PubChem BioAssay data set” (2004)
In all, about 310,000 compounds went through this assay and about 11,000 (3.5%) were called active. Inconclusive results (about 8%) are left out. No cut-off for these calls is given here. Many of the other results were omitted from the sample, so actives are more common in it than they were.

biological target: Nuclear receptor ROR-gamma (Mus musculus) (UniProt P51450); test: VP16 counterscreen qHTS for inhibitors of ROR gamma transcriptional activity.; format: functional
Sequence (P51450 whole entry): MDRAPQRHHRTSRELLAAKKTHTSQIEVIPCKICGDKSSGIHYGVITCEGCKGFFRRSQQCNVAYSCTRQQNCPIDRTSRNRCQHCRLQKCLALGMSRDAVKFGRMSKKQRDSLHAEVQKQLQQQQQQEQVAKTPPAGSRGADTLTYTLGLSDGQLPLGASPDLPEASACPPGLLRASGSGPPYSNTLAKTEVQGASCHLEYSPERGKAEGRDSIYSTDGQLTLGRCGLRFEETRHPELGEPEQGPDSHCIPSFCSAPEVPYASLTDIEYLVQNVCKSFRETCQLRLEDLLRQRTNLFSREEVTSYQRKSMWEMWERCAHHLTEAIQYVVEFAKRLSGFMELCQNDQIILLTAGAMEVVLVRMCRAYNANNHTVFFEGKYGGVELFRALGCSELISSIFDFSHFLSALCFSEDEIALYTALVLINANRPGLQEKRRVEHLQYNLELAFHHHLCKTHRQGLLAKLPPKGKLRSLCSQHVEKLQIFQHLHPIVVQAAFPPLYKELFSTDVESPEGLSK

SMILES | Potency
Cl[Te]1(Cl)OCCO1 | 3.55 µM (active)
CNc1ccc2oc(C[C@@H]3OC4(CC[C@@H]3C)O[C@H](C(C)C(=O)c3ccc[nH]3)[C@H](C)C[C@H]4C)nc2c1C(=O)O (some centres not stated) | 631 µM (active)
